Bioassay records as filed in PubChem BioAssay.
In the library only some 8.7% were active in any assay of this set; here they are far more common.
Pf growth 48h: Primary qHTS for delayed death inhibitors of the malarial parasite plastid, 48 hour incubation. 310,000 tested, 5.9% active. Potency, µM (top dose mostly 28.7 µM), for the others: top-dose activity change, negative = inhibition, usual class: inhibitors. P. falciparum luciferase growth in erythrocytes, 48 h. AID 504832, 2011
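Here the parasites carry a stable luciferase gene and grow inside erythrocytes in Albumax-based RPMI medium with compound for one erythrocytic cycle. Activity is scored as loss of luminescent signal.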
Pf growth 96h: Primary qHTS for delayed death inhibitors of the malarial parasite plastid, 96 hour incubation; P. falciparum luciferase reporter growth, 96 h; Potency, µM (series often up to 28.7 µM), without a hit: at the top dose activity change, negative = inhibition, most hits filed as inhibitors; 320,000 tested, 6.9% active
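Two-generation exposure (96 h) targets delayed-death phenotype. Reporter parasites carrying integrated firefly luciferase, in red cells at 2% hematocrit and 0.05% parasitemia final, kept at 37 C, 5% CO2; luminescence loss indicates inhibition.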
Vaccinia Venus: qHTS for Stage-Specific Inhibitors of Vaccinia Orthopoxvirus: Venus Reporter Primary qHTS; Vaccinia virus Venus reporter expression, fluorescence; 330,000 tested, 0.46% active; AID 720580, 2013; Potency, µM (highest dose often 36.5 µM), inactives show at the highest dose activity change, negative = inhibition, hits mostly inhibitors; calls by dose curve; tested in A549 cells; further: nearly all actives have a fitted effect of over 30% in size
AMA1 RON2 block: qHTS for Inhibitors of AMA1-RON; Towards Development of Antimalarial Drug Lead: Primary Screen; Plasmodium falciparum AMA1 (3D7) - RON2 peptide interaction; AlphaScreen AMA1-biotinylated RON2 peptide binding; Potency, µM (series often up to 58.2 µM), for inactives: at the top dose activity change, negative = inhibition, hits mostly inhibitors; 360,000 tested, 0.2% active;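 further: 0% = vehicle wells and -100% = peptide control; nearly all actives have a fitted effect of over 45% in size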
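AMA1 (3D7) with his tag at 25 nM final met compounds first, then biotinylated RON2 peptide at 25 nM; detection used donor plus acceptor beads, 10 µg/mL apiece, read by AlphaScreen after 30 min at room temperature.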
VACV mCherry inh: qHTS for Stage-Specific Inhibitors of Vaccinia Orthopoxvirus: mCherry Reporter Primary qHTS | AID 720579, 2013 | Vaccinia virus mCherry reporter infection, fluorescence | Potency, µM (top dose mostly 36.5 µM), for inactives: at the top dose activity change, negative = inhibition, most hits filed as inhibitors | 310,000 tested, 0.63% active; calls by dose curve; tested in A549 cells; further: nearly all actives have a fitted effect of over 35% in size
* hit, by the source's call; i = inactive; ? = inconclusive; nt = no result given; [ ] = another dose, or the depositor's remark. Unless noted, the call rests on the fitted dose curve; in most records, active means well fitted curve in the direction sought with a large enough effect; inconclusive means small, poorly fitted or top-dose-only effect, or another doubt; inactive means no such curve, though single readings can be large; an effect the other way counts as inactive or inconclusive. Unless noted, on the % scale 0 is the no-effect control and ±100 the full control effect; potency means the concentration at half of the fitted maximal effect.

SMILES	Pf growth 48h	Pf growth 96h	Vaccinia Venus	AMA1 RON2 block	VACV mCherry inh
O=C(O)Cn1c2c(c3ccccc31)CCCC2	2.3%	225.9%	0.1%	-4.7%	i
Cc1nc2ccc(S(=O)(=O)NCC(=O)Nc3ccc(F)cc3F)cc2s1	nt	nt	-2.3%	nt	-8.3%
COc1ccc(Nc2ncc3c(n2)CC(c2ccc(OC)cc2)CC3=O)cc1 (centres undefined)	?	9.28µM*	-11.9%	-5.3%	-24.3%
COCCNc1nc(C(C)(C)C)nc2c1nnn2Cc1ccccc1Cl	8.28µM*	41.8%	-9.5%	22.3%	i
CC/C=C1/N=C2C(=O)N(C)C(=O)N=C2N(C)N1	nt	nt	2.24µM*	nt	1.78µM*
COc1ccc(N2C(=O)CC(Sc3n[nH]c(-c4cccc(C)c4)n3)C2=O)cc1 (centres undefined)	?	?	-15.5%	56.6%	i
COc1cc(NC(=S)NCC2CCCO2)c(OC)cc1Cl (centres undefined)	-11.2%	8.28µM*	nt	-10.4%	nt
COc1cccc(C(C(=O)NC2CCCCC2)N(C(=O)c2ccco2)c2ccc(-n3cnnn3)c(C)c2)c1 (centres undefined)	14.7µM*	-9.6%	-1.2%	0.0%	-10.7%
Cn1ccc2c(N3CCCCC3)cc3c(c21)C1CCC3C1 (centres undefined)	nt	nt	-6.5%	15.8µM*	i
CCN(C(=O)C(C)Sc1ccc(S(=O)(=O)N2CCOCC2)cn1)c1ccccc1 (centres undefined)	13.1µM*	?	nt	8.3%	nt
C=CCC[C@@H](Cc1ccc(F)cc1)C(=O)OC[C@H](Cc1c[nH]c2ccccc12)NC(=O)[C@H](CC=C)CC(=O)NCCO	nt	nt	?	9.7%	?
COc1ccc(C2c3c(ccc4ccccc34)Oc3ncn4nc(Cc5ccccc5)nc4c32)cc1OC (centres undefined)	1.65µM*	1.47µM*	-2.9%	14.9%	-13.0%
N#C/C(=C\c1c[nH]c2ccc(Br)cc12)c1ccccn1	?	9.28µM*	-27.7%	5.7%	?
O=C(Cc1c[nH]c2ccccc12)N1CCc2ccccc21	-26.2%	10.4µM*	-12.2%	-11.0%	-26.4%
CCC(C)Sc1nc2c(c(=O)[nH]c(=O)n2C)n1Cc1ccccc1Cl (centres undefined)	11.7µM*	?	-29.3%	-1.0%	-3.1%
COc1ccc(S(=O)(=O)N2Cc3ccccc3CC2C(=O)Nc2cccc(C)c2)cc1OC (centres undefined)	nt	nt	5.0%	nt	1.6%
COc1ccc(-c2nnc(C3CCN(S(=O)(=O)c4cccc(Cl)c4)CC3)o2)cc1	nt	nt	-11.2%	nt	-10.4%
COc1ccc(C(c2c(NC(=O)c3ccccc3)sc(C)c2C)N2CCN(CCO)CC2)cc1 (centres undefined)	?	?	4.6%	-1.2%	-4.3%
CC1CCCN(C(=O)C(=O)c2cn(CC(=O)N3CCCCCC3)c3ccccc23)C1 (centres undefined)	?	11.7µM*	-22.6%	0.0%	i
COc1cccc(N2CC(NC(=O)c3ccc(S(=O)(=O)N4CCCCC4)cc3)CC2=O)c1 (centres undefined)	nt	nt	-2.7%[7.34 µM]	nt	-11.3%[7.34 µM]
CCOc1ccc(-n2c(C)cc(/C=N/NC(=O)C(N)=O)c2C)cc1	-6.2%	-0.2%	-9.3%	59.3%	-9.8%
CCOC(=O)c1ccccc1O	1.0%	-15.4%	nt	nt	nt
c1cc2c(cc1OCCNC1CCCC1)CCC2	-18.4%	11.7µM*	nt	nt	nt
CCOC(=O)c1ccc(N2Cc3ccccc3C2)cc1O	4.15µM*	2.2%	-11.2%	3.6%	-3.0%
COc1cc(/C=C2\CC/C(=C\c3cc(OC)c(O)c(OC)c3)C2=O)cc(OC)c1O	?	6.57µM*	20.1%	?	i
SMILES	Pf growth 48h	Pf growth 96h	Vaccinia Venus	AMA1 RON2 block	VACV mCherry inh
S=C1NC2(CCCCCC2)N=C1c1ccccc1	13.1µM*	152.7%	-4.9%	16.3%	-24.6%
COc1ccc(-c2ccc(NS(=O)(=O)c3cccc(Cl)c3)cc2)nn1	nt	nt	-6.9%	nt	-8.2%
Cc1cc(Nc2ccc(F)c(Cl)c2)n2nc(C)nc2n1	3.29µM*	9.5%	-29.0%	25.9%	?
CCOc1ccc(C2c3c(oc4ccccc4c3=O)C(=O)N2Cc2ccc3c(c2)OCO3)cc1 (centres undefined)	nt	nt	-13.5%	nt	-11.7%
O=C(C(=O)N1CCN(c2ccccc2)CC1)c1cn(CC(=O)N2CCCCCC2)c2ccccc12	9.28µM*	?	-4.5%	-8.2%	-22.8%
COc1ccc(O[C@H]2C=C[C@@H](c3ccccc3)O[C@@H]2COC(=O)CC/C(C)=N/O[C@H](C)c2cn([C@@H]3COC[C@H]3O)nn2)cc1	14.7µM*	?	nt	nt	nt
Cc1ccc(S(=O)(=O)N2CCCCC2)cc1C(=O)N(C)CCOc1ccccc1	24.8%	-6.4%	nt	75.9%	nt
CCCCCC(=O)N/N=C(\C)c1ccccn1	1.65µM*	?	?	27.6%	?
CC(O)(COc1ccccc1)c1ccc2c(c1)CN(Cc1cccn1-c1ccccn1)CCO2 (centres undefined)	nt	nt	-0.8%	nt	-13.0%
O=C(Cn1c(=O)c2ccccc2n(CC(=O)Nc2ccc(Cl)cc2)c1=O)NCCc1ccccc1	nt	nt	-3.3%	nt	-12.2%
CCc1ccc(NC(=O)CSc2nc(=O)n(CCCN3CCOCC3)c3c2CCCC3)cc1	9.28µM*	?	-16.6%	8.2%	i
Cc1ccccc1/C=C/c1nc2ccccc2c(=O)n1Cc1ccccc1	?	10.4µM*	-6.7%	-1.3%	-10.7%
O=C(c1ccccc1)c1cn(CC(=O)N2CCOCC2)c2ccccc12	10.7%	6.1%	-18.2%	6.7%	-0.4%
Cc1ccc(-c2csc(N3CCN(c4cc5c(cc4Cl)nc(C)n5CCN4CCCCC4)CC3)n2)cc1	?	2.08µM*	?	14.4%	-24.5%
CCC(NC(=O)c1ccccc1NC(=O)c1ccccc1)C(=O)OC (centres undefined)	2.08µM*	28.8%	nt	0.0%	nt
O=C(NCc1ccncc1)c1ccc(Cl)c(S(=O)(=O)N2CCOCC2)c1	?	-23.6%	nt	-24.6%	nt
O=C(NNC(=O)c1cc(-c2ccncc2)nc2ccccc12)c1ccccc1O	?	?	?	125.8%	12.6µM*
